# Assay results from PubChem BioAssay AID2546 (National Center for Advancing Translational Sciences (NCATS), 2010).
# The whole screen tested about 310,000 compounds, of which about 11,000 (3.5%) were called active. Where a call stands in place of a potency, no number is given. Inconclusive results (about 8%) are left out. Calls follow the shape of the dose curve; as a rule, active = well fitted inhibition curve with a large enough effect; inconclusive = small, poorly fitted or top-dose-only effect, or effect the other way; inactive = flat fitted curve, though single readings scatter. This excerpt belongs to a sample that is enriched for actives.
# Assay: VP16 counterscreen qHTS for inhibitors of ROR gamma transcriptional activity;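 also: Gal4-VP16 expression switched on by copper sulfate through the metallothionein promoter; nearly all actives have a fitted effect of over 50% in size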
# Details: Drosophila S2 Gal4-VP16 UAS-luciferase, luminescence, 20 h; series mostly up to 53.6 µM
# Potency is read from the fitted curve at half-maximal effect.
row,SMILES,Potency
1,COc1ccc(C(=O)N/N=C(\C)CC(=O)Nc2ccc(Cl)cn2)cc1,inactive
2,COc1ccc(-n2nc(C(=O)NCC(=O)N3CCN(c4ccccc4OC)CC3)c3ccccc3c2=O)c(OC)c1,inactive
3,CC1=NN(C(=O)c2ccccc2Br)C(O)(c2cccnc2)C1 (configuration not stated),12.6 µM (active)
4,CN(c1ccccc1)S(=O)(=O)c1cc(C(=O)Nc2nc3ccccc3[nH]2)ccc1Cl,3.16 µM (active)
5,CC(C)C[C@H]1CN=C(Nc2ccccc2)N1CC1CCCCC1,inactive
6,Cc1c(C)c2ccc(OCC(=O)N3CCC(C(=O)O)CC3)c(C)c2oc1=O,inactive
7,COc1ccc(C(=O)NC2CC(C)(C)Cc3c2cnn3-c2ccccc2C)o1 (configuration not stated),inactive
8,COc1ccc(-c2nonc2NC(=O)c2oc3ccc(F)cc3c2C)cc1OC,inactive
9,CC1CN(C(=S)Nc2cccc(F)c2)CC(C)O1 (configuration not stated),inactive
10,COc1ccccc1C(=O)OCC(=O)NCCNC(=O)COC(=O)c1ccccc1OC,inactive
11,O=C(Nc1cccc(-c2cscn2)c1)C1CCN(Cc2ccsc2)CC1,inactive
12,CC(C)n1c(-c2ccncc2)n[nH]c1=S,inactive
13,CCC(C)[C@H](NC(=O)N1CCn2c1nc1ccccc12)C(=O)NCc1ccc(OC)cc1 (some centres not stated),inactive
14,CCN(Cc1ccncc1)C(=O)c1cccc(S(=O)(=O)N2CCOCC2)c1,inactive
15,COc1ccc(C(C)NC(=O)C23CC4CC(CC(C4)C2)C3)cc1 (configuration not stated),inactive
16,COc1ccccc1CNC(=O)C1CCN(S(=O)(=O)c2ccc3c(c2)CC(C)N3C(=O)C2CC2)CC1 (configuration not stated),inactive
17,CCC(O)CNc1nc(-n2nc(C)cc2C)nc2sc3c(c12)CC(C)(C)OC3 (configuration not stated),3.98 µM (active)
18,Cc1cc(Cl)c2oc(C(=O)NC(C)c3ccncn3)c(C)c2c1 (configuration not stated),inactive
19,CC1CN(C(=O)CCC(=O)NCCCN2CCC(Cc3ccccc3)CC2)c2cc(Cl)ccc2O1 (configuration not stated),inactive
20,O=C(N/N=C/c1cc([N+](=O)[O-])ccc1O)/C(=C\c1cccs1)NC(=O)c1ccccc1,10 µM (active)
21,COc1ccccc1Oc1nc(-c2cccnc2)nc2ccccc12,inactive
22,O=C(NCc1ccccc1)c1onc(CSc2nc3ccccc3[nH]2)c1C(=O)NCc1ccccc1,inactive
23,CC1CCN(c2ccc(C(=O)Nc3nnc(C4CC4)s3)cc2[N+](=O)[O-])CC1,17.8 µM (active)

row,SMILES,Potency
1,COc1ccc(CCNC(=O)NS(=O)(=O)c2ccc(C)cc2)cc1OC,inactive
2,Cc1nc2sc3c(c2c(=O)n1NC(=O)CCl)CCCC3,inactive
3,COc1cc(/C=C2\C(=N)N3N=C(CC(=O)N4CCOCC4)SC3=NC2=O)cc(OC)c1OC,inactive
4,COc1cc(SC#N)ccc1N=Cc1c(C)[nH]n(-c2ccc(C)cc2)c1=O,5.62 µM (active)
5,CCN(CC(=O)Nc1ccc(C)c(S(=O)(=O)N(C)C)c1)Cc1ccccc1,inactive
6,COc1ccccc1OCC(=O)Nc1c2c(nn1-c1ccc(F)cc1)CS(=O)(=O)C2,inactive
7,COc1cccc(/C=N/NC(=O)c2cccc([N+](=O)[O-])c2)c1OS(=O)(=O)c1ccc(C)cc1,inactive
8,COCCCNC(=O)Cc1ccc(-n2c(C)nc3cccnc32)cc1,inactive
9,O=C(O)c1cccc(NC(=S)N/N=C/c2c[nH]c3ccccc23)c1,inactive
10,O=C(c1cc(-c2ccc(O)cc2)on1)N1CCOCC1,inactive
11,COC(=O)c1ccc(Nc2ncnc3sccc23)cc1,inactive
12,COc1ccc(/C=N/Nc2cc(N3CCOCC3)nc(C)n2)c(OC)c1,inactive
13,COc1ccccc1N(CC(=O)N/N=C(\C)c1ccccc1O)S(=O)(=O)c1ccc(C)cc1,0.708 µM (active)
14,O=CN1CCN(C(=O)c2ccc3c(c2)OCO3)CC1,inactive
15,COC(=O)c1c(NC(=O)COc2ccc(Cl)cc2Cl)sc2c1CC(C)(C)NC2(C)C,22.4 µM (active)
16,Cc1cccc(CS(=O)(=O)c2ncc(Cl)c(C(=O)Nc3ccc(F)cc3)n2)c1,3.16 µM (active)
17,Cc1ccccc1OCC(=O)Nc1nnc(S(=O)(=O)N2CCCC2)s1,inactive
18,COc1cc2ccccc2cc1C(=O)Nc1ccccc1C,inactive
19,Cc1ccccc1-n1cc(CNC(=O)C2CCC(=O)N(C3CC3)C2)cn1 (configuration not stated),inactive
20,O=C(NCc1ccccc1Cl)C1CCN(S(=O)(=O)c2cccc3nonc23)CC1,inactive
21,O=C(NCc1ccccn1)Nc1ccc(F)cc1,inactive
22,CCn1cc(C(=O)NCCC(=O)NCCO)c(=O)c2cc3c(cc21)OCO3,inactive
23,COc1ccc2c(c1OC)C(=O)N(c1ccc(O)cc1)C2,inactive

row,SMILES,Potency
1,COc1cccc(CNC(=O)C2CCCN(c3ncnc4c3nc3n4CCCCC3)C2)c1 (configuration not stated),inactive
2,CCn1cc(C(=O)NCC(=O)NC(C)(C)CO)c(=O)c2cc3c(cc21)OCO3,inactive
3,CCN1C(=NCCc2cccnc2)N[C@@H](c2ccccc2)C(C(=O)OC)=C1C,inactive
4,CCc1ccc(C(=O)NC(=S)Nc2ccccc2N2CCOCC2)cc1,3.16 µM (active)
5,Cc1cc(C(=O)NC2CCCc3c2cnn3-c2cccc(C)c2C)c(C)o1 (configuration not stated),inactive
6,CC(C)NC(=O)C(c1ccc(F)cc1)N(C(=O)CCC(=O)Nc1ccccn1)c1ccccc1F (configuration not stated),inactive
7,COc1cccc(NC(=O)CN(C)C(=O)c2ccccc2CCc2ccccc2)c1,inactive
8,CN(C)c1ccc(/C=C/C(=O)c2ccc(C(C)(C)C)cc2)cc1[N+](=O)[O-],inactive
9,CCC(=O)c1cn(CCOc2ccccc2OC)c2ccccc12,inactive
10,C=CCc1ccccc1OCC(=O)N/N=C/c1ccccc1OCC,inactive
11,CN(Cc1cccnc1)C(=O)c1cc(COc2ccc3ncccc3c2)on1,2.82 µM (active)
12,O=C(Cc1c(Cl)cccc1Cl)NC1CC1,inactive
13,CC1CCCCN1S(=O)(=O)c1ccc(C(=O)Nc2nnc(-c3cccs3)o2)cc1 (configuration not stated),0.891 µM (active)
14,COc1ccc(C(=O)Nc2ccccc2C(=O)N/N=C/c2ccccc2OC)cc1,12.6 µM (active)
15,CN(c1ccccc1)S(=O)(=O)c1ccc2[nH]c(=O)[nH]c2c1,inactive
16,CCOC(=O)C(Cc1ccccc1)NC(=O)CCC(=O)c1ccc(OC)cc1 (configuration not stated),inactive
17,FC(F)(F)C1CCCN(c2nsc3ccccc23)C1 (configuration not stated),28.2 µM (active)
18,Cc1ccc(-c2cc(C(=O)NN)n[nH]2)o1,inactive
19,Cc1nc2ccccc2c(C)c1C(=O)c1ccc(F)cc1,inactive
20,CCOc1ccc(N(CC(=O)Nc2cccc(OC)c2)S(C)(=O)=O)cc1,inactive
21,Cc1ccc(S(=O)(=O)c2ccc(Oc3ccccc3)cc2)cc1,inactive
